The entries come from a sample that favours hits as a whole.
Tgondii IFNg: blocks Toxoplasma gondii growth in the presence of IFN-gamma; 69,000 tested, 3.8% active; AID 1259416; activity change, negative = inhibition, % (test concentration not listed); Toxoplasma gondii growth in IFN-gamma-treated host cells; hits give low values; in the data active means activity change below about -70%, passing the limit was not always enough;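 further: host cells are HeLa cells infected with Toxoplasma gondii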
Numbers without * were called inactive; i = inactive; ! = not active in a repeat.

SMILES | Tgondii IFNg
COc1ccc(S(=O)(=O)N(C)C[C@H]2Oc3c(NC(=O)c4nc5ccccc5s4)cccc3C(=O)N([C@@H](C)CO)C[C@@H]2C)cc1 | -78*
Cc1sc(NC(=O)CSc2nc3cc4c(cc3cc2C#N)OCCO4)c(C#N)c1C | 198
CN(CCC#N)C(=O)c1cc2cccnc2n(Cc2ccc(F)cc2)c1=O | 42
OCCN(Cc1cccs1)Cc1cc(F)ccc1O | -3
COc1ccc(-c2nc(CN(c3ccccc3)S(=O)(=O)c3cccs3)c(C)o2)cc1OC | -40
Cc1c(C)c(C)c2[nH]c(-c3ccc4c(c3)OCO4)nc2c1C | -95*
Cc1ccc(C2c3[nH]c4ccccc4c3CCN2C(=O)c2cccnc2)cc1 (stereo not given) | 68
Cc1ccc(OCC(=O)NCCc2sc(-c3ccc(Cl)cc3)nc2C)cc1 | -76*
CCC(C)NC(=O)N1Cc2[nH]nc(COCCO)c2C1 (stereo not given) | 56
Cc1cccc(CNc2nc(-c3nnc(-c4ccccc4)o3)nc3ccccc23)c1 | -85*
Cc1cc(C)c(N)c(-c2cc(C)[nH]n2)c1 | -15
c1nc(-c2ccc(-n3cnnc3)cc2)cs1 | 1
Cc1ccc(C(=O)NCCc2csc(-c3ccc(F)cc3)n2)cc1C | -51
CCO[C@@H]1CO[C@@]2(CCCN(C(=O)CC3=CCCCC3)C2)C1 | 46
Cc1cc2c(cc1-n1cnnc1)OCO2 | 5
O=C(CSc1nc2ccccc2n1Cc1ccccc1)Nc1ccccn1 | -6
CC1CCN(S(=O)(=O)c2ccc3c(c2)CCC(=O)N3CC(=O)Nc2ccccn2)CC1 | 10
COc1cccc(CNc2nc(-c3nnc(-c4cccc(C)c4)o3)nc3ccccc23)c1 | -92*
Cc1ccsc1CCNC(=O)CN1C(=O)CCc2cc(S(=O)(=O)N3CCC(C)CC3)ccc21 | -34
c1cnc2c(-c3ccc4[nH]ncc4c3)cccc2c1 | -2
O=C(CCC1N=C2c3ccccc3N=C(SCc3ccc(Cl)cc3)N2C1=O)NCc1ccc2c(c1)OCO2 (stereo not given) | 1
CCCC(=O)N1CCc2c([nH]c3ccccc23)C1c1ccc(OC)cc1 (stereo not given) | i
O=C(c1ccc2ncnc(N3CCCC3)c2c1)N1CCCC1 | -38
CCc1ccc(NC(=O)C2=C(C)C(=O)OC23CCN(S(=O)(=O)CC)CC3)cc1 | 68
Cc1nn(Cc2nc(-c3ccc(NC(=O)c4ccccc4F)cc3)oc2C)c(C)c1C | -69
SMILES | Tgondii IFNg
CC1=CC(C)(C)N(C(=O)c2ccccc2)c2ccc(OC(=O)c3ccccc3)cc21 | -51
Cc1ccc(C(C)N2CCN(C(=O)c3c(-c4ccncc4)noc3C)CC2)cc1 (stereo not given) | -1
COc1ccc2c(c1)NC1(CCN(S(=O)(=O)c3ccc(F)cc3F)CC1)c1cccn1-2 | 23
CCc1ccc(-c2cc(C)c3c(ccc4ccccc43)n2)cc1 | 96
Cc1cc(C)nc(Nc2n[nH]c(COc3ccc4ccccc4c3)n2)n1 | -44
COc1ccccc1NC(=O)c1cccc(-c2cc3ccccc3oc2=O)c1 | 26
COc1ccccc1NC(=O)Cn1c(=O)cc(C(=O)N2CCCC2)c2ccccc21 | 9
CC(=O)NCCC1CN(C2CCN(c3ccc(C)cc3)CC2)CCO1 (stereo not given) | -6
Cc1cc(C)c(N2C(=O)C3C(c4ccccc4)C=CC(c4ccccc4)C3C2=O)c(C)c1 (stereo not given) | -99*
CCn1c(CC2CCN(C(=O)OCC(C)(C)C)CC2)nn(C)c1=O | 9
CCN1c2cc(C)ccc2-n2cccc2C12CCN(C(=O)Nc1cccc(C(F)(F)F)c1)CC2 | -111*
Cc1nc(-c2ccc(F)cc2)sc1CCNC(=O)c1ccccc1 | -26
Cc1cccc(-c2nnc(-c3nc(N4CCOCC4)c4ccccc4n3)o2)c1 | i
COCCN1CCCC2(CCN(S(=O)(=O)C3CC3)CC2)C1=O | -3
Cc1nc(-c2ccc(F)cc2)sc1CCNS(=O)(=O)c1cccc(Cl)c1 | -8
CCSc1nc(CC(=O)NCCc2c[nH]c3ccccc23)cs1 | 27
CCCc1nc(NCc2cnn3cccnc23)c2cnn(C)c2n1 | 2
C#C[C@]1(O)CCC2C3CCc4cc(OC5CCCC5)ccc4C3CC[C@@]21C (stereo not given in full) | -6
Cc1ccc(/C(=C\CN2CCCC2)c2ccccn2)cc1 | 0
COc1cccc(CN(C(=O)c2ccc(C)cc2)C2(C(=O)NCc3ccccc3)CCN(C(C)=O)CC2)c1OC | -93*
FC(F)(F)Oc1ccc(Nc2n[nH]c(=S)s2)cc1 | -92*
CCCN1CCC(c2cc3c(ncn3C(C)C)c(-c3cnn(C)c3)n2)CC1 | 1
CC(=O)Nc1ccc2c(c1)CCC(=O)N2CC(C)C | 17
COc1cccc(S(=O)(=O)N2CCCCN3[C@H](C2)[C@@H](c2ccc(C#CCC(C)C)cc2)[C@@H]3CO)c1 | -33
CCn1ccnc1-c1nccn1-c1ccccc1OCc1ccccn1 | 56
SMILES | Tgondii IFNg
CCCNC(=O)N(C)C[C@H]1Oc2cc(C#C[C@H](C)O)ccc2S(=O)(=O)N([C@@H](C)CO)C[C@@H]1C | 103
Cc1ccc(C(=O)NCCc2sc(-c3ccc(Cl)cc3)nc2C)cc1 | -82*
COc1ccc(-c2cc(C(F)(F)F)n3nc(-c4cccs4)cc3n2)cc1 | -51
CC1CC(C)(C)Nc2ccc(OC(=O)C(C)N3C(=O)c4ccccc4C3=O)cc21 (stereo not given) | -1
COc1ccc(C(=O)c2cc(Cl)c(C(=O)c3ccc(OC)cc3)cc2Cl)cc1 | -19
O=C(CO)N1C[C@H]2[C@H](N3CCOCC3)c3ccccc3[C@@H]2C1 | 27
COc1ccc(CCNc2cnn(-c3ccccc3)c(=O)c2Cl)cc1OC | -83*
COc1ccc(C(=O)N2C[C@H]3[C@@H](c4ccccc42)[C@@H](CO)N3Cc2ccccc2Cl)cc1 | 1
O=C(c1cncc(NS(=O)(=O)c2ccc(F)cc2)c1)N1CCN(Cc2ccccc2)CC1 | 19
O=S(=O)(NCCc1ccncc1)c1cc(C(F)(F)F)cc(C(F)(F)F)c1 | 22
CN1C(=O)c2cc(NC(=O)Cc3cccs3)ccc2OC[C@H]2O[C@@H](CC(=O)NCCc3ccncc3)CC[C@@H]21 | 5
CC(=O)Nc1ccc(C(=O)N(Cc2ccc(F)cc2)C2(C(=O)NCc3ccccc3)CCN(C(C)=O)CC2)cc1 | 42
CCCCOc1cc(CC2CNC(=O)N2)ccc1OC (stereo not given) | -72*!
CCOC(=O)c1cccc(NC(=O)c2ccccc2OCC)c1 | -34
CCOc1cccc(-c2noc(-c3nnn(Cc4nc(-c5cccc(C)c5)oc4C)c3C)n2)c1 | -6
CCCc1cc(Cn2ccnc2-c2ccc(F)c(F)c2F)on1 | 34
O=S(=O)(NC[C@@]12COC[C@@H]1CN(Cc1cccs1)C2)C1CC1 | 43
CN(C)CCN1CCN(C)C2(CCN(S(=O)(=O)C3CC3)CC2)C1=O | 1
CCCc1nc(C)c(CNC(=O)CC(=O)Nc2ccccc2C)s1 | 6
Cc1nc(=O)[nH]c(C)c1CCC(=O)N(C)Cc1cccc2ncccc12 | 2
Cc1nc(NC(=O)c2cnccn2)ccc1Br | 455
COCc1ncn2c1CN(C(=O)c1ccoc1)CC2 | -23

From PubChem
